An excerpt weighted towards active compounds, which were near 12% of everything screened.
Sfp inh = blocks B. subtilis Sfp PPTase activity; Biochemical Sfp PPTase activity, qHTS; Potency, µM, inactives show largest response in the series, negative = inhibition, hits mostly inhibitors; 3.5% of 310,000 active; AID 1490;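 also: the enzyme is Sfp with the accession as filed and its product quenches rhodamine fluorescence; 0% = enzyme reaction without inhibitor and -100% = no enzyme wells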
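After 15 min at room temperature with compound, 15 nM Sfp received 5 uM rhodamine-CoA plus 12.5 uM BHQ-2-ybbR (50 mM Hepes pH 7.6, 10 mM MgCl2). Rate came from the fluorescence difference over 30 min, ex 525/em 598 nm.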
JMJD2A Tudor inh = JMJD2A Tudor domain (human) inhibition; AlphaScreen JMJD2A-Tudor / H3K4me3 peptide binding; Potency, µM (series often up to 114 µM), for inactives: at the top dose activity change, negative = inhibition, most hits filed as inhibitors; 4.4% of 390,000 active; O75164; AID 504339; also: % is scaled to controls: 0 for no effect and ±100 for the full control effect; nearly all actives have a fitted effect of over 50% in size
BAZ2B inh = BAZ2B (human) inhibition | Q9UIF8 | 4.4% of 360,000 active | AlphaScreen BAZ2B-H3K14Ac peptide displacement | Potency, µM (titrated, usually from 114 µM), for the others: at the highest dose activity change, negative = inhibition, hits mostly inhibitors; also: % is scaled to controls: 0 for no effect and ±100 for the full control effect; nearly all actives have a fitted effect of over 60% in size
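BAZ2B (50 nM) with biotin-H3(5-23)K14Ac peptide (50 nM) in PBS pH 7.4, 0.01% Tween-20, preformed 30 min, then compound 30 min at room temperature; top concentration 110uM. AlphaScreen streptavidin donor/nickel chelate acceptor beads (10 ug/mL final), 20 min dark, signal read.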
G9a inh = G9a (human) methyltransferase inhibition. Q96KQ7. G9a H3K9 monomethylation, AlphaScreen, 2 h. Potency, µM (doses to about 102 µM), for the others: at the highest dose activity, negative = inhibition, hits mostly inhibitors. 8.8% of 350,000 active; also: % is scaled to controls: 0 for no effect and ±100 for the full control effect; nearly all actives have a fitted effect of over 75% in size
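Readings reflect AlphaScreen signal from monomethyl-H3K9 antibody detection. HMT at 20 nM; substrate b-H3K9 500 nM; cofactor SAM 20 uM; 2 h RT reaction; compounds tested as titrations in qHTS with 15 min preincubation.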
L3MBTL1 inh = L3MBTL1 (human) inhibition; 0.66% of 230,000 active; AID 485360; Q9Y468; AlphaScreen L3MBTL1–H3K9me1 peptide binding; Potency, µM (top dose mostly 57.1 µM), without a hit: at the top dose activity, negative = inhibition, usual class: inhibitors; also: % is scaled to controls: 0 for no effect and ±100 for the full control effect; nearly all actives have a fitted effect of over 60% in size
Target sequence (Q9Y468 whole entry, looked up): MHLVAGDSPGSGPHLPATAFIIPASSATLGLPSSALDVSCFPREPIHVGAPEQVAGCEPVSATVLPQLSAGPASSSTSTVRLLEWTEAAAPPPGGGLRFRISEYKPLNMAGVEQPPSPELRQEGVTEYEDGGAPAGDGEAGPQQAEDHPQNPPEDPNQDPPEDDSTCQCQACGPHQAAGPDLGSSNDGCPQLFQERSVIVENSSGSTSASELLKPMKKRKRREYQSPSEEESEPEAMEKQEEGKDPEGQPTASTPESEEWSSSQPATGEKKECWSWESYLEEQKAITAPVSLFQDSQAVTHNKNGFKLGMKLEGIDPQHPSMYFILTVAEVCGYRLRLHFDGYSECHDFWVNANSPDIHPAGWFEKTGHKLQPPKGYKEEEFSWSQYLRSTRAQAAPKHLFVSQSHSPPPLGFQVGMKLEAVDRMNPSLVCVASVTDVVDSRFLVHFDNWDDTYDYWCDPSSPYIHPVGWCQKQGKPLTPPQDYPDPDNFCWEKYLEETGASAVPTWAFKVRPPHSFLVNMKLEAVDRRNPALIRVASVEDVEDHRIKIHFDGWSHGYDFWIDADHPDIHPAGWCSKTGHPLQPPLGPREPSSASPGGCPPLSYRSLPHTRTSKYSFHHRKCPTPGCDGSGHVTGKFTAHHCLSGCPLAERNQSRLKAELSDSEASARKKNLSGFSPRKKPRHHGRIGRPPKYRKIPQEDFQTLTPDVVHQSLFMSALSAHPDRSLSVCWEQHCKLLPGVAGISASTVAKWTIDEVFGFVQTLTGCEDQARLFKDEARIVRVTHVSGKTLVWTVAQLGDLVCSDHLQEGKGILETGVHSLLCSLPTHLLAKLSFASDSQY
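First, the protein-peptide complex forms for 30 min at room temperature (L3MBTL1 50 nM, biotinylated H3K9me1 peptide 75 nM). Next, compounds are pin-transferred and incubated 30 min. Finally, AlphaScreen beads are added and read after 30 min.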
HP1b binding inh = HP1-beta chromodomain-methylated histone interaction inhibition | P83916 | AlphaScreen HP1-beta / biotin-H3K9me3 peptide binding | Potency, µM (titrated, usually from 114 µM), inactives show at the top dose activity change, negative = inhibition, most hits filed as inhibitors | 0.56% of 390,000 active | AID 540317; also: nearly all actives have a fitted effect of over 70% in size
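Compound inhibition of the preformed complex between 50 nM HP1-beta and 50 nM biotinylated H3K9me3 peptide was read by AlphaScreen. Buffer was PBS pH 7.4 with 0.01% Tween-20. Incubations ran 30 min at room temperature, with 10 ug/mL donor/acceptor beads.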
* = called active by the depositor; ? = inconclusive; · = no result given; ! = not confirmed by another sample; [ ] = remark or other dose. Calls follow the shape of the dose curve; as a rule, active = well fitted curve in the direction sought with a large enough effect; inconclusive = small, poorly fitted or top-dose-only effect, or another doubt; inactive = no such curve, though single readings can be large; an effect the other way counts as inactive or inconclusive. Potency is read from the fitted curve at half-maximal effect.

SMILES	Sfp inh	JMJD2A Tudor inh	BAZ2B inh	G9a inh	L3MBTL1 inh	HP1b binding inh
COc1cc(/C=C2\SC(=S)N(NC(=O)c3ccccc3O)C2=O)ccc1O	-18.8%	20µM*	28.2µM*	-28.8%[2.33 µM]	·	?
Cc1nc(-c2ccccc2)cn(O)c1=O	-26.4%	28.2µM*	79.4µM*	?	8.0%	6.3%
Cc1ccc(S(=O)(=O)c2nc(C(C)(C)C)oc2N2CCOCC2)cc1	28.2µM*	35.5µM*	0.2%	8.91µM*	-3.0%	50.1µM*
O=C(NCc1ccc2c(c1)OCO2)c1ccccn1	22.8%	-1.3%	-5.7%	0.2%[59 µM]	-0.2%	21.1%
CC(C)(NC(=O)c1ccccc1)c1nc2ccccc2s1	·	79.4µM*	8.9%	-3.6%[2.33 µM]	7.4%	?
O=C(Oc1c(CN2CCOCC2)cc(Cl)c2cccnc12)c1ccccc1	-6.3%	?	25.1µM*	12.0%[59 µM]	·	30.5%
Cc1cc(OCc2nnc(SC(C)C(=O)O)n2-c2ccccc2)ccc1Cl (configuration not stated)	16.2%	?	-38.5%	?	-10.0%	43.0%
CC(=O)OC1C[C@@]2(C)C(c3ccoc3)OC(=O)C3O[C@@]32[C@]2(C)C(OC(C)=O)CC3C(C)(C)C(OC(C)=O)CC(OC(C)=O)[C@@]3(C)C12 (some centres not stated)	-0.3%	·	·	-16.2%[2.33 µM]	·	·
COCCCn1c(=O)/c(=C\c2ccccc2OC(F)F)s/c1=C(/C#N)C(=O)NC(C)C	11.7%	-18.4%	-8.9%	11.7%[59 µM]	-0.8%	6.2%
Cc1ccnc2nc(C(=O)NC3=NCCS3)nn12	12.6%	-35.6%	-28.5%	21.6%	-1.3%	37.1%
O=C(NCCO)c1cccc2c1C(=O)c1ccccc1-2	0.9%	-7.5%	20.9%	?	22.2%	31.2%
CC(C)CSc1nc2ccccc2n1CC(=O)O	0.0%	-15.8%	-24.3%	3.7%	-2.9%	47.7%
Cc1ccc2c(c1)NC(=O)C(CC(=O)N(C)Cc1ccccc1)O2 (configuration not stated)	?	-9.2%	-1.9%	50.1µM*	·	42.3%
O=C(Oc1ccc(=O)n(-c2ccccc2)n1)c1ccc(Cl)cc1	89.1µM*	-27.4%[11.4 µM]	8.0%	·	10.7%	50.7%
O=C(NC(=S)Nc1cc(Cl)ccc1O)c1cccc(Br)c1	-11.5%	-9.9%	-4.0%	70.8µM*	36.1%	5.6%
CC(=O)N(Cc1cccnc1)c1nc2c(C)c(C)ccc2s1	·	-20.1%	-20.3%	?	·	18.0%
COc1ccc(-c2c(-c3ccccc3OC)sc3ccccc23)cc1OC	3.9%	-20.0%	-8.4%	-12.7%	-2.7%	48.6%
COc1ccc(-n2nnnc2C2CCN(S(=O)(=O)c3cccc(C(F)(F)F)c3)CC2)cc1	·	-2.8%	1.6%	-1.4%[59 µM]	·	34.4%
Nc1cc(=O)nc(SCC(=O)Nc2ccc(F)cc2)n1-c1cccc(Cl)c1	·	-12.7%	-2.4%	41.8%[59 µM]	·	47.5%
CCCCSC1=C(C#N)C(c2ccccc2C)CC(=O)N1 (configuration not stated)	5.5%	-13.1%	8.4%	6.9%	·	55.2%
O=S(=O)(c1cccc(F)c1)N1CCN(c2nc(-c3cccs3)nc3ccccc23)CC1	·	-11.3%	·	·	·	31.7%
CC(C)N(Cc1ccccc1)C(=O)Cn1ncc2c([nH]c3ccccc32)c1=O	·	-15.8%	-1.8%	-4.3%[59 µM]	·	12.8%
O=c1[nH]c(/C=C/c2ccc([N+](=O)[O-])cc2)c([N+](=O)[O-])c(=O)[nH]1	0.3%	-2.7%	-4.1%	28.2µM*	-7.6%	5.7%
COc1ccc(CNC(=O)CCC2N=C3c4ccccc4N=C(SCc4cccc(F)c4)N3C2=O)cc1 (configuration not stated)	·	-28.3%	5.9%	-4.4%[59 µM]	·	72.6%
Cc1ccc(/C=N/NC(=O)Cn2cnc3c2c(=O)n(C)c(=O)n3C)s1	35.2%	-10.6%	6.4%	3.7%[59 µM]	-10.3%	19.8%
SMILES	Sfp inh	JMJD2A Tudor inh	BAZ2B inh	G9a inh	L3MBTL1 inh	HP1b binding inh
CCC1(CC)Cc2ccccc2C(CC(=O)N2CCOCC2)=N1	-14.1%	22.4µM*	56.2µM*	39.8µM*	·	-23.7%
CCn1ccnc1C(O)(c1ccccc1)c1ccccc1	7.4%	-10.6%	2.4%	24.4%[0.501 µM]	3.8%[2.29 µM]	22.8%
COc1ccc(-c2nc3ccc(NC(=O)CO)cc3c(=O)n2Cc2cccc(Cl)c2)cc1COc1ccc(NC(C)=O)cc1	·	56.2µM*	·	·	·	-17.3%
O=C(O)C1CC=CCC1C(=O)N1CCc2ccccc21 (configuration not stated)	-0.5%	?	?	12.6µM*	-7.9%	-16.4%
CCNS(=O)(=O)c1ccc(NC(=O)Cc2ccc(F)cc2)cc1	15.2%	-4.3%	1.3%	10.0%[12.7 µM]	6.9%	37.7%
COc1ccc(CCNC(=O)c2ccc(Cn3c(=O)c4ccccc4n(Cc4ccc(C)cc4)c3=O)cc2)cc1OC	·	-4.4%	5.1%	4.2%[59 µM]	·	29.0%
Cc1ccc(C(=O)c2coc3ccc(O)c(Cl)c23)cc1	-3.1%	-26.4%	1.4%	-12.1%[12.7 µM]	·	-2.9%
CCCCN(C)CC(O)Cn1cc(/C=C/C(=O)c2cccs2)c2ccccc21 (configuration not stated)	20µM*	-26.7%	-8.3%	7.0%[59 µM]	-5.3%	14.0%
O=C(Oc1ccccc1O)c1cccc2ccccc12	0.2%	·	-17.4%	44.7µM*	2.9%	·
CCN1CCN(c2nnc(-c3ccccc3)c3ccccc23)CC1	15.0%	-3.0%	1.6%	?	·	37.4%
Nc1nc(SCC(=O)c2cc3ccccc3o2)n[nH]1	22.4µM*	?	-38.1%	?	-21.4%	?
C=CCn1c(SCC(=O)N2CCOCC2)nc2scc(-c3ccco3)c2c1=O	2.82µM*	28.2µM*	?	?	?	-23.0%
Cc1ccc(-c2ccc(/C=N/NC(N)=S)o2)cc1	20µM*	-35.2%	-28.0%	8.91µM*	-13.7%	?
COc1ccc(C)cc1NS(=O)(=O)c1ccc2c(c1)CCCN2C(C)=O	·	-6.8%	3.3%	9.0%[59 µM]	·	36.1%[57 µM]
CCC1(C)Cc2c(C#N)c(N)sc(=S)c2CO1 (configuration not stated)	12.6µM*	?	?	?	-9.2%	?
C[C@H](NC[C@H](O)CP(=O)(O)Cc1ccccc1)c1ccc(Cl)c(Cl)c1	89.1µM*!	·	·	-4.8%[59 µM]	·	·
CN(C)CCOC1c2ccccc2CCc2ccc3ccccc3c21 (configuration not stated)	·	31.6µM*	·	·	·	?
Cc1ccc(-c2ccccc2NC(=O)CCl)o1	20.3%	-31.9%	?	-39.9%	-12.2%	-3.2%
